The values below come from ChEMBL document CHEMBL1961873, “Compounds: GSK PKIS; Assays: Nanosyn kinase panel” (2012).

Broadly, the inhibition is the change of the read-out against control, counted positive when it falls.

One assay deals with T1, Tyrosine-protein kinase Tec (Homo sapiens) (UniProt P42680).
T1 sequence (whole entry): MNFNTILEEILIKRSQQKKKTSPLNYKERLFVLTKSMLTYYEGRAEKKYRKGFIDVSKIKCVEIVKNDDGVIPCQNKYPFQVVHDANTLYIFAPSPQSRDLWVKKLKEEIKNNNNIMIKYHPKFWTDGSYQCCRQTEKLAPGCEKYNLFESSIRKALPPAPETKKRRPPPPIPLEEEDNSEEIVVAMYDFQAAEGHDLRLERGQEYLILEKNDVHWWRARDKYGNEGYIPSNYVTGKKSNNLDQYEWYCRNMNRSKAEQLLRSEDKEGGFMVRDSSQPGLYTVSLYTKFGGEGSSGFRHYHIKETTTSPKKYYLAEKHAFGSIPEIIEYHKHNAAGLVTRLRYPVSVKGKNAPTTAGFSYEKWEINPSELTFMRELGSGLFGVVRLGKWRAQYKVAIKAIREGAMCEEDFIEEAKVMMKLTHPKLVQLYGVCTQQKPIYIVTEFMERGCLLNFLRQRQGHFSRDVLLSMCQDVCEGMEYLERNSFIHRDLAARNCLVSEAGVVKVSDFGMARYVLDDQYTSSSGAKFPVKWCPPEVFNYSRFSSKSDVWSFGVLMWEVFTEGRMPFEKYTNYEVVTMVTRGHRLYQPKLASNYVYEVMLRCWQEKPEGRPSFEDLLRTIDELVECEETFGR
As to conditions: at 1 µM.
As for `c1ccc(Oc2ccc(Nc3ncc(-c4ccccc4)o3)cc2)cc1`, the inhibition amounted to 2.98%.

On to `COc1cc(Nc2ncc3c(C)nc(-c4cccc(C(F)(F)F)c4)n3n2)cc(OC)c1OC`, for which the inhibition was found to be 16.9%.

For `COc1cc2ncn(-c3cc(OCc4ccccc4C(F)(F)F)c(C(C)=O)s3)c2cc1OC`, the inhibition is 5.16%.

In the case of `CCc1nccc2c1nc(-c1nonc1N)n2CC`, the inhibition stood at 5.82%.

Take `Cc1ccc(NC(=O)c2ccoc2)cc1-c1ccc(C(=O)NCC2CC2)cc1`: the inhibition turned out to be 3.18%.

On to `NC(=O)c1ccc(Oc2nccc(-c3c(-c4ccc(F)cc4)ncn3C3CCNCC3)n2)cc1`, for which the inhibition turned out to be 6.14%.

Turning to `FC(F)(F)c1cccc(Nc2nccc(-c3cnn4nc(-c5ccccc5)ccc34)n2)c1`, the inhibition stood at 4.7%.

For the compound `O=C(Nc1n[nH]c2cc(-c3ccccc3)ccc12)C1CC1`, the inhibition worked out at 16.4%.

`N#Cc1ccc(Oc2nccc(-c3c(-c4ccc(F)cc4)ncn3C3CCNCC3)n2)cc1`: the inhibition came out at 5.61%.

Take `COc1cc(C)c(N(C)C(=O)CN(C)C)cc1Nc1nc(Nc2cccc(F)c2C(N)=O)c2cc[nH]c2n1`: the inhibition is 1.07%.

`O=C1Nc2ccccc2/C1=C/Nc1ccc(-n2cncn2)cc1`: the inhibition turned out to be 5.42%.

`CCN(CC)Cc1ccc(Nc2nccc(-c3cnn4ncccc34)n2)cc1`: the inhibition is 3.21%.

As for `CN(C)CCOc1ccc(-c2cc(-c3ccc4c(c3)CCC4=NO)c(-c3ccncc3)o2)cc1`, the inhibition was 1.01%.

For the compound `COc1cc2ncn(-c3cc(OCCc4ccccc4)c(C(N)=O)s3)c2cc1OC`, the inhibition turned out to be 4.4%.

`CN(c1ccc(NC(=O)Nc2c(Cl)cccc2Cl)cc1)c1ccnc(Nc2cccc(CS(C)(=O)=O)c2)n1`: the inhibition worked out at 21.4%.

In the case of `NC(=O)c1cc(-c2ccncc2)cc(-c2ccccc2)c1N`, the inhibition stood at 58.7%.

`NC(=O)c1cc(-c2ccc(F)cc2)cc(-c2ccncc2)c1N`: the inhibition amounted to 5.71%.

With `O=C1Nc2ccc(I)cc2C1=Cc1cc(Br)c(O)c(Br)c1`, the inhibition worked out at 3.72%.

In the case of `O=C(Nc1n[nH]c2nc(-c3ccco3)ccc12)C1CC1`, the inhibition was 3.97%.

Regarding `CN1CCN(CCCNc2nc3ccc(Oc4ccc(NC(=O)Nc5cc(C(F)(F)F)ccc5F)cc4)cc3[nH]2)CC1`, the inhibition is 5.07%.

As to `COc1ccc2cc(-c3c(-c4ccncc4)nc(-c4ccc(S(C)(=O)=O)cc4C)n3C)ccc2c1`, the inhibition came to 5.26%.

Turning to `CN(C)CCCNc1nccc(-c2c(-c3ccc(F)cc3)nn3cc(C(F)(F)F)ccc23)n1`, the inhibition turned out to be 1.41%.

For the compound `COc1cc2ncn(-c3cc(OCc4cccs4)c(C(N)=O)s3)c2cc1OC`, the inhibition turned out to be 2.67%.

`Nc1nccc(-c2c(-c3ccc(F)cc3)ncn2C2CCC(O)CC2)n1` (stereo not drawn): the inhibition was determined as 5.34%.

With `O=C(Nc1n[nH]c2nc(-c3ccc(O)cc3)c(Br)cc12)C1CC1`, the inhibition was 14.4%.

For `COc1cc(Nc2ncc3c(C)nc(-c4cccc(Oc5ccccc5)c4)n3n2)cc(OC)c1OC`, the inhibition is 5.31%.

As for `NS(=O)(=O)c1ccc(Nc2cc(-c3ccc(O)c(F)c3)n[nH]2)cc1`, the inhibition amounted to 0.4%.

With `CNC(=O)c1cncc(/C=C/c2c(C)cccc2C)c1`, the inhibition came to 38.2%.

With `Clc1ccc(CNc2nccc(-c3cnn4ncccc34)n2)cc1`, the inhibition came out at 7.34%.

`CCS(=O)(=O)c1ccc(OC)c(Nc2ncc(-c3cccc(-c4ccccc4F)c3)o2)c1`: the inhibition turned out to be 12.7%.

As to `Cc1nnc(-c2ccc(C)c(-c3ccc(C(=O)NCc4ccc(Cl)cc4)cc3)c2)o1`, the inhibition turned out to be 0.03%.

For `NCc1ccc(-n2c(-c3nonc3N)nc3cnccc32)cc1`, the inhibition is 4.95%.

In the case of `C/C(Nc1ccc(S(N)(=O)=O)cc1)=C1/C(=O)Nc2ccccc21`, the inhibition was -2.14%.

`NS(=O)(=O)c1ccc(N/N=C2\C(=O)Nc3ccc(-c4cnco4)cc32)cc1`: the inhibition is 4.09%.

In a further assay the target is Angiopoietin-1 receptor (Homo sapiens) (UniProt Q02763). The following applies: at 0.1 µM.
Sequence of Angiopoietin-1 receptor (Homo sapiens) (Q02763 whole entry): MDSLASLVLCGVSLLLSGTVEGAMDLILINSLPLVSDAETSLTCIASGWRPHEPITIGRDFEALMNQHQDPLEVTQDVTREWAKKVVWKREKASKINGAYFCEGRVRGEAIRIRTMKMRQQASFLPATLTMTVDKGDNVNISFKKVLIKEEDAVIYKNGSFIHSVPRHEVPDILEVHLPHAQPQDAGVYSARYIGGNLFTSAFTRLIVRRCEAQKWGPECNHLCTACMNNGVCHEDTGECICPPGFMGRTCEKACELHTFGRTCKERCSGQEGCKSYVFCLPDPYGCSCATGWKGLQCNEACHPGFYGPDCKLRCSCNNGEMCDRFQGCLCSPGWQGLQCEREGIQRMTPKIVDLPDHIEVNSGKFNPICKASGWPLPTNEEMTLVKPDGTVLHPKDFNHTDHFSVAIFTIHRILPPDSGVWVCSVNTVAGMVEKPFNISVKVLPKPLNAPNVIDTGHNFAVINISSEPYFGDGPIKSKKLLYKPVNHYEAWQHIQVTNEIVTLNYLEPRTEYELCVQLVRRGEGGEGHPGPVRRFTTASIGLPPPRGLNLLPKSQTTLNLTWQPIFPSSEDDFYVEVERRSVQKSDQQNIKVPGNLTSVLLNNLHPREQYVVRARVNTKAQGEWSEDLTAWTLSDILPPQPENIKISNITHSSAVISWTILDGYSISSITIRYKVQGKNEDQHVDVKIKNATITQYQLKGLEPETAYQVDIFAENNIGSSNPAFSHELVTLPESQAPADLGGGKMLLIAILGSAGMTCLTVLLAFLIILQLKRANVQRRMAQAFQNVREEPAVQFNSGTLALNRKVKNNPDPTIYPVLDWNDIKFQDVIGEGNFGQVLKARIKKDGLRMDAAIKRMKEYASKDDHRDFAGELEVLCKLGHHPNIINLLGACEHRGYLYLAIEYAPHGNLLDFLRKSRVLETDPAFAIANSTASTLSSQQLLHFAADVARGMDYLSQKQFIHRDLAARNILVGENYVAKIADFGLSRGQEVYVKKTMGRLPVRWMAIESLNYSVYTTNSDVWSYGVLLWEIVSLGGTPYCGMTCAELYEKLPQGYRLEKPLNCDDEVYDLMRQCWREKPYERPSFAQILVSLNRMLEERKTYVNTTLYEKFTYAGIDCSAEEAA
As for `c1ccc(Oc2ccc(Nc3ncc(-c4ccccc4)o3)cc2)cc1`, the inhibition was 0.12%.

For `COc1cc(Nc2ncc3c(C)nc(-c4cccc(C(F)(F)F)c4)n3n2)cc(OC)c1OC`, the inhibition is 2.15%.

For `COc1cc2ncn(-c3cc(OCc4ccccc4C(F)(F)F)c(C(C)=O)s3)c2cc1OC`, the inhibition stood at 1.54%.

In the case of `CCc1nccc2c1nc(-c1nonc1N)n2CC`, the inhibition came out at 2.53%.

For the compound `Cc1ccc(NC(=O)c2ccoc2)cc1-c1ccc(C(=O)NCC2CC2)cc1`, the inhibition was found to be 1.56%.

As for `NC(=O)c1ccc(Oc2nccc(-c3c(-c4ccc(F)cc4)ncn3C3CCNCC3)n2)cc1`, the inhibition was 5.16%.

For the compound `FC(F)(F)c1cccc(Nc2nccc(-c3cnn4nc(-c5ccccc5)ccc34)n2)c1`, the inhibition was 0.12%.

In the case of `O=C(Nc1n[nH]c2cc(-c3ccccc3)ccc12)C1CC1`, the inhibition came to 1.86%.

Consider `N#Cc1ccc(Oc2nccc(-c3c(-c4ccc(F)cc4)ncn3C3CCNCC3)n2)cc1`, for which the inhibition was found to be 3.13%.

Consider `COc1cc(C)c(N(C)C(=O)CN(C)C)cc1Nc1nc(Nc2cccc(F)c2C(N)=O)c2cc[nH]c2n1`, for which the inhibition came out at 0.26%.

On to `O=C1Nc2ccccc2/C1=C/Nc1ccc(-n2cncn2)cc1`, for which the inhibition stood at 0.76%.

In the case of `CCN(CC)Cc1ccc(Nc2nccc(-c3cnn4ncccc34)n2)cc1`, the inhibition turned out to be 3.9%.

Turning to `CN(C)CCOc1ccc(-c2cc(-c3ccc4c(c3)CCC4=NO)c(-c3ccncc3)o2)cc1`, the inhibition was 0.77%.

Take `COc1cc2ncn(-c3cc(OCCc4ccccc4)c(C(N)=O)s3)c2cc1OC`: the inhibition stood at 3.5%.

Regarding `CN(c1ccc(NC(=O)Nc2c(Cl)cccc2Cl)cc1)c1ccnc(Nc2cccc(CS(C)(=O)=O)c2)n1`, the inhibition worked out at 64.2%.

In the case of `NC(=O)c1cc(-c2ccncc2)cc(-c2ccccc2)c1N`, the inhibition was 3.02%.

For the compound `NC(=O)c1cc(-c2ccc(F)cc2)cc(-c2ccncc2)c1N`, the inhibition was 4.39%.

In the case of `O=C1Nc2ccc(I)cc2C1=Cc1cc(Br)c(O)c(Br)c1`, the inhibition was determined as 4.71%.

As to `O=C(Nc1n[nH]c2nc(-c3ccco3)ccc12)C1CC1`, the inhibition amounted to 5.28%.

As to `CN1CCN(CCCNc2nc3ccc(Oc4ccc(NC(=O)Nc5cc(C(F)(F)F)ccc5F)cc4)cc3[nH]2)CC1`, the inhibition was 9.94%.

Consider `COc1ccc2cc(-c3c(-c4ccncc4)nc(-c4ccc(S(C)(=O)=O)cc4C)n3C)ccc2c1`, for which the inhibition was determined as 75%.

As for `CN(C)CCCNc1nccc(-c2c(-c3ccc(F)cc3)nn3cc(C(F)(F)F)ccc23)n1`, the inhibition stood at 5.61%.

Regarding `COc1cc2ncn(-c3cc(OCc4cccs4)c(C(N)=O)s3)c2cc1OC`, the inhibition came to 4.44%.

For the compound `Nc1nccc(-c2c(-c3ccc(F)cc3)ncn2C2CCC(O)CC2)n1` (stereo not drawn), the inhibition was -0.11%.

As for `O=C(Nc1n[nH]c2nc(-c3ccc(O)cc3)c(Br)cc12)C1CC1`, the inhibition worked out at 5.98%.

Turning to `COc1cc(Nc2ncc3c(C)nc(-c4cccc(Oc5ccccc5)c4)n3n2)cc(OC)c1OC`, the inhibition was determined as 1.33%.

Consider `NS(=O)(=O)c1ccc(Nc2cc(-c3ccc(O)c(F)c3)n[nH]2)cc1`, for which the inhibition was 2.97%.

As to `CNC(=O)c1cncc(/C=C/c2c(C)cccc2C)c1`, the inhibition was -0.16%.

Take `Clc1ccc(CNc2nccc(-c3cnn4ncccc34)n2)cc1`: the inhibition was 0.58%.

On to `CCS(=O)(=O)c1ccc(OC)c(Nc2ncc(-c3cccc(-c4ccccc4F)c3)o2)c1`, for which the inhibition came to 3.06%.

As for `Cc1nnc(-c2ccc(C)c(-c3ccc(C(=O)NCc4ccc(Cl)cc4)cc3)c2)o1`, the inhibition was 4.45%.

In the case of `NCc1ccc(-n2c(-c3nonc3N)nc3cnccc32)cc1`, the inhibition stood at 2.68%.

With `C/C(Nc1ccc(S(N)(=O)=O)cc1)=C1/C(=O)Nc2ccccc21`, the inhibition came to 0.44%.

Consider `NS(=O)(=O)c1ccc(N/N=C2\C(=O)Nc3ccc(-c4cnco4)cc32)cc1`, for which the inhibition came to 3.92%.
